According to PubChem BioAssay (NCI):
The panel holds about 83,000 compounds, 20% with a hit somewhere; the sample as a whole holds those more often.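 In brief: 96-well plates, 48 h treatment, single concentration, percent growth endpoint.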 Active and inactive are the calls of the source. How the source made its calls: active means growth percent below 10; inactive means the rest.

Columns and labels:
Experiment in all cases: NCI-60 one-dose screen, 48 h (100 = growth as untreated, 0 = no growth, -100 = all killed)
Details in all cases: 10 µM unless noted
[1] = test system: DU-145 prostate
[2] = test system: K-562 leukemia
[3] = test system: MALME-3M melanoma
[4] = test system: MDA-MB-231 breast
[5] = test system: RXF 393 renal
[6] = test system: SF-268 CNS
[7] = test system: SF-295 CNS
[8] = test system: SF-539 CNS
[9] = test system: UACC-257 melanoma
[10] = test system: M14 melanoma

Structure (SMILES)	growth [1]	growth [2]	growth [3]	growth [4]	growth [5]	growth [6]	growth [7]	growth [8]	growth [9]	growth [10]
COc1ccc(C2=NN(C(C)=O)C(c3cccc(Nc4ccnc5cc(Cl)ccc45)c3)C2)cc1 (stereo not given)	62.3% (inactive)	18.3% (inactive)	65.8% (inactive)	63% (inactive)	51.1% (inactive)	48.2% (inactive)	52.5% (inactive)	72.7% (inactive)	49.2% (inactive)	40.2% (inactive)
COc1ccc2c(c1)sc1nc(-c3ccc(Br)cc3)cn12	115% (inactive)	90.9% (inactive)	109% (inactive)	89.6% (inactive)	109% (inactive)	118% (inactive)	89.2% (inactive)	105% (inactive)	101% (inactive)	103% (inactive)
OCc1n(Cc2ccc3ccccc3c2)cc[n+]1Cc1ccc2ccccc2c1	84.7% (inactive)	22.7% (inactive)	38.1% (inactive)	51.4% (inactive)	57.3% (inactive)	60.7% (inactive)	79.2% (inactive)	68.3% (inactive)	18.3% (inactive)	41.7% (inactive)
COc1ccc(-c2cc(-c3cccnc3)nc3sc(C(=O)Nc4ccccc4)c(N)c23)cc1OC	54.6% (inactive)	34.2% (inactive)	109% (inactive)	69.7% (inactive)	76% (inactive)	69% (inactive)	77.2% (inactive)	73.3% (inactive)	107% (inactive)	66.3% (inactive)
COc1cc(/C=C/C(=O)CC(=O)/C=C/c2ccc(OC(=O)C3C4CC5CC(C4)CC3C5)c(OC)c2)ccc1OC(=O)C1C2CC3CC(C2)CC1C3 (stereo not given)	120% (inactive)	95.1% (inactive)	78.4% (inactive)	116% (inactive)	110% (inactive)	104% (inactive)	98.9% (inactive)	108% (inactive)	102% (inactive)	105% (inactive)
C=C1CCC2C(C)(COC(=O)CC)C(OC(=O)CC)CCC2(C)C1C/C=C1/C(=O)OCC1OC(=O)CC (stereo not given)	28.9% (inactive)	2.81% (active)	2.98% (active)	-29.6% (active)	-97.5% (active)	39.4% (inactive)	56.7% (inactive)	-64.3% (active)	0.936% (active)	-76.8% (active)
COc1cc(/C=C/C(=O)c2c(C)n([O-])c3ccccc3[n+]2=O)cc(OC)c1OC	32.6% (inactive)	21.8% (inactive)	66.2% (inactive)	78.9% (inactive)	53.9% (inactive)	43.6% (inactive)	46.8% (inactive)	75.5% (inactive)	54.4% (inactive)	60.2% (inactive)
NS(=O)(=O)c1ccc(-n2ncc3c(N/N=C/c4ccccc4)ncnc32)cc1	73.1% (inactive)	83.1% (inactive)	85.6% (inactive)	101% (inactive)	-18.8% (active)	76.9% (inactive)	29.8% (inactive)	76.2% (inactive)	62.4% (inactive)	116% (inactive)
C[C@H]1O[C@@H](O[C@H]2[C@@H](O)C[C@H](O[C@H]3[C@@H](O)C[C@H](O[C@H]4CC[C@]5(C)C6C[C@@H](O)[C@]7(C)[C@@H](C8=CC(=O)OC8)CC[C@]7(O)C6CC[C@@H]5C4)O[C@@H]3C)O[C@@H]2C)C[C@H](O)[C@@H]1O (stereo not given in full)	-100% (active)	-24.2% (active)	-57.2% (active)	-83.6% (active)	-22.4% (active)	-100% (active)	-99.9% (active)	-96.2% (active)	-100% (active)	-81.6% (active)
Nc1c(C(=O)Nc2cccc(Cl)c2)sc2nc3c(cc12)C(O)CCC3 (stereo not given)	7.3% (active)	10.6% (inactive)	40.2% (inactive)	42.6% (inactive)	-25.4% (active)	50.2% (inactive)	13.7% (inactive)	-24.9% (active)	66.1% (inactive)	17.1% (inactive)
COc1cc(/C=C/c2cc(/C=C/c3ccc(O)c(OC)c3)n(C(=O)Cc3ccccc3)n2)ccc1O	17.3% (inactive)	1.69% (active)	-0.485% (active)	15.2% (inactive)	-42.6% (active)	9.64% (active)	8.28% (active)	-23.1% (active)	-5.67% (active)	0.243% (active)
COc1cc(NC(=O)NCc2ccco2)ccc1-c1ccc(NC(=O)NCc2ccco2)cc1OC	56.6% (inactive)	36% (inactive)	78% (inactive)	43.2% (inactive)	-10.7% (active)	56.8% (inactive)	46.3% (inactive)	-1.88% (active)	51% (inactive)	64.3% (inactive)
[N-]=[N+]=NCc1cccc(/C(O)=C/C(=O)C(=O)O)c1	92.1% (inactive)	110% (inactive)	91.5% (inactive)	88.4% (inactive)	24.6% (inactive)	91.5% (inactive)	143% (inactive)	100% (inactive)	100% (inactive)	118% (inactive)
Oc1ccc(/C=N/Nc2nc3ccccc3s2)c(O)c1	32.4% (inactive)	30% (inactive)	52.4% (inactive)	41.9% (inactive)	53.9% (inactive)	21.6% (inactive)	36.4% (inactive)	34.5% (inactive)	37.4% (inactive)	27.1% (inactive)
Cc1ccc(N/N=C(/C(=O)c2ccc(Cl)cc2)c2nc(C)cc(=O)[nH]2)cc1	102% (inactive)	91.7% (inactive)	126% (inactive)	95.9% (inactive)	40.7% (inactive)	107% (inactive)	90% (inactive)	85.3% (inactive)	105% (inactive)	82.7% (inactive)
COc1cc(/C=C/C(=O)C(C(=O)/C=C/c2ccc(OC(=O)CCNc3nnc(C)s3)c(OC)c2)C(=O)CCNc2nnc(C)s2)ccc1OC(=O)CCNc1nnc(C)s1	-14.5% (active)	-11.8% (active)	-29.7% (active)	-4.77% (active)	-70.2% (active)	19.8% (inactive)	2.23% (active)	-15.8% (active)	46.5% (inactive)	-2.91% (active)
COC(=O)[C@H](Cc1cn(C)cn1)NC(=O)[C@H](C)NC(=O)Nc1cc(C(F)(F)F)cc(C(F)(F)F)c1	-80.3% [100 µM] (active)	-26.6% [100 µM] (active)	-81.3% [100 µM] (active)	-76.4% [100 µM] (active)	-83.1% [100 µM] (active)	-77% [100 µM] (active)	-82.2% [100 µM] (active)	-95.1% [100 µM] (active)	-92.9% [100 µM] (active)	-85.2% [100 µM] (active)
COc1ccccc1NC(=O)c1sc2nc3c(cc2c1N)C(=O)CCC3	86.6% (inactive)	41.5% (inactive)	58.2% (inactive)	57.5% (inactive)	77% (inactive)	102% (inactive)	25.7% (inactive)	66.2% (inactive)	58.5% (inactive)	47.1% (inactive)
O=C(Nc1ccccc1)c1cc(-n2cnc([N+](=O)[O-])c2)cc(-n2cnc([N+](=O)[O-])c2)n1	110% (inactive)	86.5% (inactive)	94.4% (inactive)	88.6% (inactive)	-14.6% (active)	119% (inactive)	130% (inactive)	102% (inactive)	89.3% (inactive)	94.6% (inactive)
CSc1nc(Nc2ccc(S(=O)(=O)Nc3ccon3)cc2)c(C#N)c(-c2ccc(Cl)cc2)n1	106% (inactive)	-0.642% (active)	111% (inactive)	102% (inactive)	110% (inactive)	105% (inactive)	113% (inactive)	106% (inactive)	112% (inactive)	88.1% (inactive)
N#Cc1c(-c2ccccc2)cc(-c2ccccc2)n(CCCCC(=O)O)c1=O	107% (inactive)	80.8% (inactive)	87.8% (inactive)	91% (inactive)	89.7% (inactive)	94% (inactive)	82.8% (inactive)	93.5% (inactive)	94.1% (inactive)	86.4% (inactive)
Cc1ccc(C(=O)Cc2ccccc2)c(O)c1	101% (inactive)	98.8% (inactive)	115% (inactive)	103% (inactive)	115% (inactive)	97.6% (inactive)	107% (inactive)	102% (inactive)	108% (inactive)	110% (inactive)
O=C(Nc1ccc2c(c1)C(=O)c1ccccc1-2)c1ccccc1	81.9% (inactive)	81.2% (inactive)	90.2% (inactive)	81.9% (inactive)	99.2% (inactive)	65.2% (inactive)	103% (inactive)	52.6% (inactive)	111% (inactive)	88% (inactive)
